Assay results reported in PubChem BioAssay (NCATS).
Values joined by “and” are separate entries in the source; they are usually repeats but may differ in a detail not shown here. Identical values can stand only once. Records with an inconclusive call do not appear. Active and inactive are the calls of the source. Unless noted, the call rests on the fitted dose curve; in most records, active means well fitted curve in the direction sought with a large enough effect; inconclusive means small, poorly fitted or top-dose-only effect, or another doubt; inactive means no such curve, though single readings can be large; an effect the other way counts as inactive or inconclusive.

Tests used:
[1] = qHTS for differential inhibitors of proliferation of Plasmodium falciparum line Dd2 (AID 1882); details: Potency: Plasmodium falciparum Dd2 proliferation inhibition; series mostly up to 28.7 µM; further: nearly all actives have a fitted effect of over 65% in size; further: potency means the concentration at half of the fitted maximal effect
Summary of the method: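 SYBR Green DNA fluorescence (ex 485, em 535 nm) after overnight lysis quantifies parasite growth; compound exposure lasted 72 h at 37 C on infected red cells at 2.5% hematocrit, 0.3% parasitemia (final). Artemisinin 0.29 uM and vehicle wells define normalization.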

[2] = qHTS for differential inhibitors of proliferation of Plasmodium falciparum line W2 (AID 1883); details: Potency: Plasmodium falciparum W2 proliferation inhibition; series mostly up to 28.7 µM;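 further: potency means the concentration at half of the fitted maximal effect; parasites grown with compound for 72 h before lysis and staining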
[3] = qHTS for differential inhibitors of proliferation of Plasmodium falciparum line HB3 (AID 1886); details: Potency: Plasmodium falciparum HB3 proliferation inhibition; series mostly up to 28.7 µM;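 further: parasites grown with compound for 72 h before SYBR Green readout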; further: potency means the concentration at half of the fitted maximal effect
[4] = target: Ferritin light chain (Equus caballus) (UniProt P02791); assay: qHTS Validation Assay for Identification of Novel General Anesthetics (AID 2323); details: horse apoferritin, anesthetic-site fluorescent probe displacement; series mostly up to 76.9 µM; further: on the % scale 0 is the no-effect control and ±100 the full control effect
Summary of the method: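 Fluorescence at 535 nm (excitation 380 nm) reported loss of 1-AMA binding to horse-spleen apoferritin (10 uM) in PBS with 50% saturated 1-aminoanthracene, after 10 min room-temperature incubation with compound; values from Hill fits of normalized response.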

[5] = qHTS Assay for Identification of Small Molecule Agonists for Hypoxia Response Element Signaling Pathway (AID 914; active means well fitted activation curve with a large enough effect in the signal ratio, with a control signal flat, not every such curve was filed as active; the % refers to the signal ratio; further: % of control where 0% means no effect); details: ME-180 HRE-bla reporter, beta-lactamase ratio, CoCl2, 17 h; activation: stronger effect = higher value
Summary of the method: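 ME-180 cells carrying an HRE-driven beta-lactamase reporter were treated with compounds in a titration series plus an EC50 level of CoCl2 for 17 h at 37 degrees Celsius; CCF4 readout as the 460nm/530nm ratio gave AC50 values.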

[6] = Cell Viability - BJ (AID 421; calls by dose curve;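 further: potency means the concentration at half of the fitted maximal effect; cells exposed to compound for 40 hours at 37 °C before readout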); details: BJ fibroblast viability, qHTS
Summary of the method: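 Cytotoxicity as drop in intracellular ATP (CellTiter-Glo, 20 min RT) after 40 hr compound exposure of BJ fibroblasts at 37 °C. Titrations scaled between DMSO and 100 uM tamoxifen, Hill-fitted for AC50.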

[7] = Cell Viability - HepG2 (AID 433; calls by dose curve;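 further: potency means the concentration at half of the fitted maximal effect; cells exposed to compound for 40 hours; potency for ATP loss meaning cytotoxicity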); details: qHTS
Summary of the method: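 Read-out is luciferase-based quantitation of cellular ATP as a measure of viable HepG2 cells after 40 h treatment at 37 °C. Signal decrease is scaled between DMSO-only and 100 uM tamoxifen controls, with AC50 fitted by the Hill equation.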

[8] = Cell Viability - NIH 3T3 (AID 541); details: NIH 3T3 cell viability, qHTS; activity change, negative = cytotoxicity: at 92.2 µM (top of the series);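 further: cells exposed to compound for 40 hours; plate controls were DMSO alone for no effect and tamoxifen positive control for full effect; nearly all actives have a fitted effect of over 25% in size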
Summary of the method: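 Cells seeded at 1000/well, rested 5 hr at 37 °C, then dosed and incubated 40 hr at 37 °C. CellTiter-Glo added, 20 min room temperature, luminescence read. AC50 by Hill fit.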

[9] = Cellular Toxicity (caspase-3) Jurkat (AID 655); details: Jurkat caspase-3 activation, luminescence, DMSO = 0%, tamoxifen = 100%; at 92.2 µM (top of the series);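 further: cells exposed to compound for 16 h at 37 °C before reading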
Summary of the method: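 5000 Jurkat cells/well; compound 16 hr, 37 °C; Caspase-Glo 3/7 added, 20 min RT; luminescence read. Norm: DMSO = 0%, tamoxifen 100 uM = 100%. AC50, Hill model.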

[10] = Cellular Toxicity (caspase-3) SHSY5Y (AID 657); details: SH-SY5Y caspase-3 activation, DMSO zero, 10 µM staurosporine = 100%; series mostly up to 91.7 µM
Summary of the method: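 qHTS, SH-SY5Y, 1500 cells/well, 5 h pre-incubation 37 °C; compound 16 h 37 °C; Caspase-Glo 3/7 1 h RT; luminescence. Norm.: DMSO = 0, 10 uM staurosporine = 100%. Hill fit → AC50.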

[11] = Cellular Toxicity (caspase-3) SK-N-SH (AID 661); details: SK-N-SH caspase-3 activation, qHTS, DMSO as zero, staurosporine as full; series mostly up to 91.7 µM;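 further: 0% = DMSO basal and 100% = 10 µM staurosporine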
Summary of the method: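 Cells were seeded and incubated 5 hr at 37 °C, dosed with compound over a concentration range for 16 hr, then given Caspase-Glo 3/7 reagent for 1 hr at room temperature before luminescence reading.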

[12] = Cell Viability - LYMP2-003 (AID 965); details: LYMP2-003 lymphoblastoid cell viability; series mostly up to 92.2 µM;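 further: cells exposed to compounds for 24 h before reading; nearly all actives have a fitted effect of over 50% in size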; further: potency means the concentration at half of the fitted maximal effect;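 on activity change, negative = cytotoxicity: 0% = DMSO only and full effect = 92 µM tetraoctylammonium bromide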
Summary of the method: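 Seed 2500 lymphoblastoid cells/well; incubate 5 hr, 37 C; add compounds; incubate 24 hr, 37 C; add CellTiter-Glo, 30 min RT; read luminescence. AC50 from Hill fit.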

[13] = Cell Viability - LYMP2-025 (AID 976); details: LYMP2-025 lymphoblastoid cell viability; series mostly up to 92.2 µM; further: potency means the concentration at half of the fitted maximal effect;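 on activity change, negative = cytotoxicity: plate controls were DMSO only for no effect and tetraoctylammonium bromide control for full effect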
Summary of the method: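 Acute cytotoxicity is scored as a concentration-dependent fall in intracellular ATP, measured by luciferase luminescence, in human lymphoblastoid LYMP2-025 cells exposed to compound for 24 hours at 37 C. AC50 values come from standard Hill fits.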

[14] = Cell Viability - LYMP2-007 (AID 979); details: LYMP2-007 lymphoblastoid cell viability; series mostly up to 92.2 µM;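 further: cells exposed to compound for 24 h before reading; nearly all actives have a fitted effect of over 60% in size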; further: potency means the concentration at half of the fitted maximal effect;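 on activity change, negative = cytotoxicity: 0% = DMSO only and the negative end = 92 µM tetraoctylammonium bromide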
Summary of the method: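 Cells are seeded at 2500 per well and rested 5 hr. Compounds are then added over a concentration series for 24 hr at 37 C. CellTiter-Glo is added for 30 min at room temperature before luminescence reading.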

[15] = qHTS assay for small molecule antagonists of retinoid X receptor alpha signaling (AID 588546; active means well fitted inhibition curve with a large enough effect in the signal ratio, with a control signal flat, not every such curve was filed as active; the % refers to the signal ratio;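 further: cells stimulated with 9-cis-retinoic acid as agonist; on the % scale 0 is the no-effect control and ±100 the full control effect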); details: HEK293T RXRa-UAS-bla, beta-lactamase ratio, antagonist mode; measured here: W530 green channel, cytotoxicity proxy
Summary of the method: (§1)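 Beta-lactamase reporter inhibition, read as CCF4 fluorescence ratio (ex 405, em 460/530 nm) after 2 h at RT. HEK293T UAS-bla cells, 2500/well, were stimulated with 9-cis-RA at 500 or 100 nM final alongside test compound for 18 h at 37 C.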

[16] = target: Retinoic acid receptor RXR-alpha (Homo sapiens) (UniProt P19793); assay: as above; details: HEK293T RXRa-UAS-bla, beta-lactamase ratio, antagonist mode
Summary of the method: as §1

[17] = qHTS assay for small molecule activators of the nuclear factor-kappa B (NF-kB) signaling pathway (AID 651749; active means well fitted activation curve with a large enough effect in the signal ratio; the % refers to the signal ratio; further: % of control where 0% means no effect); details: NF-kB-bla ME-180 cells, beta-lactamase FRET ratio, 16 h; activation: stronger effect = higher value
Summary of the method: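 Activation measured after 16 hr compound treatment at 37C, 5% CO2, of 2,000 ME-180 cells/well stably expressing an NF-kB response element–driven beta-lactamase reporter, via FRET-disruption fluorescence.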

[18] = target: Nuclear receptor ROR-gamma (Homo sapiens) (UniProt P51449); assay: qHTS assay for small molecule antagonists of the retinoid-related orphan receptor gamma (ROR-gamma) signaling pathway (AID 651802); details: ROR-gamma antagonist cell reporter assay; series mostly up to 92.2 µM; further: nearly all actives have a fitted effect of over 60% in size; further: potency means the concentration at half of the fitted maximal effect
Summary of the method: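 Steps: cells dispensed; compound or DMSO transferred by pin tool; doxycycline added to induce the ROR response element-driven luciferase; plates held 16hr at 37C; ONE-Glo added and luminescence measured.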

[19] = qHTS assay for small molecule agonists of the antioxidant response element (ARE) signaling pathway measured by Nrf2-dependant transcriptional activity (AID 720636; active means well fitted curve in the direction sought with a large enough effect in the repeat runs; an effect the other way counts as inactive or inconclusive; further: % of control where 0% means no effect); details: ARE-luc HepG2, Nrf2 luciferase reporter, 16 h; series mostly up to 92.4 µM
Summary of the method: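 ARE-luc HepG2 cells carrying an Nrf2-responsive luciferase reporter were plated in medium with 1% dialyzed FBS, left 6 hr at 37 C to attach, then exposed to compound for 16 hr. Luciferase luminescence was read after ONE-Glo addition.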

[20] = qHTS assay for cell viability of the p53RE-bla HCT-116 cell line (AID 743292); details: p53RE-bla HCT-116 viability, ATP luminescence, 16 h; series mostly up to 95 µM; further: on the % scale 0 is the no-effect control and ±100 the full control effect; nearly all actives have a fitted effect of over 55% in size
Summary of the method: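 CellSensor p53RE-bla HCT-116 cells, 4,000/well, preincubated 5 h at 37 C, then exposed to compounds in DMSO for 16 h at 37 C. Viability read as CellTiter-Glo luminescence (intracellular ATP) after 30 min at room temperature.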

Chain of Ferritin light chain (Equus caballus) (P02791 2-175 limits assumed): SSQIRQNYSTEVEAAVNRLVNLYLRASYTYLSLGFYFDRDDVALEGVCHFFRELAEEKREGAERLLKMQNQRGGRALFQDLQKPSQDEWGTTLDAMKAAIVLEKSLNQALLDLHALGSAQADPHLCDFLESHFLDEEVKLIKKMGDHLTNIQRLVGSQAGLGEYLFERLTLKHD
Chain of Nuclear receptor ROR-gamma (Homo sapiens) (P51449 whole entry, looked up): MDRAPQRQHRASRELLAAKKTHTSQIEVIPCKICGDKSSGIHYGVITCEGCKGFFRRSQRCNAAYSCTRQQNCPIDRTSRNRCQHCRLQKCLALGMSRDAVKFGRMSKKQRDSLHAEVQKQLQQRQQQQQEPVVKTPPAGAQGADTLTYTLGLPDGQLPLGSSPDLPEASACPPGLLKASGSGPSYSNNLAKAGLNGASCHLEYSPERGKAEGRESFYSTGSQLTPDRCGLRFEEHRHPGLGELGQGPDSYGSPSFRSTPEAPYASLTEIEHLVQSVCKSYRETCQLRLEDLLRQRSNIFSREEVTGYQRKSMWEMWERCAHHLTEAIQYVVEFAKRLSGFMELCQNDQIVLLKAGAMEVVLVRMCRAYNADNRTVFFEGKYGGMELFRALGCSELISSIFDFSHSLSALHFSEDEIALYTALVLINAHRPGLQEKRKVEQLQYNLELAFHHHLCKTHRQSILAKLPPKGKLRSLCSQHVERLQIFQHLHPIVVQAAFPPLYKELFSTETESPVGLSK
Chain of Retinoic acid receptor RXR-alpha (Homo sapiens) (P19793 whole entry, looked up): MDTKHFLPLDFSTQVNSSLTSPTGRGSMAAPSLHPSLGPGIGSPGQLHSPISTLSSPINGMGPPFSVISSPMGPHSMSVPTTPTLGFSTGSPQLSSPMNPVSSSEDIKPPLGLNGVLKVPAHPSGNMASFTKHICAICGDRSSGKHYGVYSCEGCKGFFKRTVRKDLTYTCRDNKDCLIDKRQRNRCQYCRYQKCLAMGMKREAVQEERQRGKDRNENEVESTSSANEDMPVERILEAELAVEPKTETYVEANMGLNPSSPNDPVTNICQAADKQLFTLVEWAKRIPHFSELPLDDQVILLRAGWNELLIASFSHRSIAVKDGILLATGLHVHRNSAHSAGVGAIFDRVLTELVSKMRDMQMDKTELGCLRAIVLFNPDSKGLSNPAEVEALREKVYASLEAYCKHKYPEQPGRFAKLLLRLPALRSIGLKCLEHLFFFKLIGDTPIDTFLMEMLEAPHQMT

CCc1c(C(=O)OC)ncc2[nH]c3cc(OC)c(OC)cc3c12
inactive: Potency [1] | Potency [4]
active: Potency [2] 7.94 µM | Potency [3] 10 µM

c1csc(CN2CC[C@@]3(CCCNC3)C2)n1
inactive: activation [5] 9.27%

N#Cc1cccc(NC(=O)N2CC3(CCN(C(=O)Oc4ccccc4)CC3)C2)c1
inactive: activation [5] -17.9%

CCCN1CCc2cc(O)cc3c2C1Cc1ccc(O)c(O)c1-3 (centres undefined)
active: Potency [1] 8.91 µM | Potency [2] 3.55 µM | Potency [3] 3.55 µM
inactive: Potency [4]

CNCC[C@@H](Oc1ccc(C(F)(F)F)cc1)c1ccccc1
active: Potency [2] 4.47 µM

CCCN1CCc2cccc3c2C1Cc1ccc(O)c(O)c1-3 (centres undefined)
active: Potency [1] 3.16 µM | Potency [2] 2 µM | Potency [3] 2 µM
inactive: Potency [4]

CNC(=O)O/N=C/C(C)(C)SC
inactive: Potency [6] > 92 µM | Potency [7] > 92 µM | activity change, negative = cytotoxicity [8] -9.42% | caspase-3 activation [9] -0.602% | outcome [10] | outcome [11] | Potency [12] | Potency [13] | Potency [14] | max response [16] -10.4% and 16.3% and -14.6% | activation [17] -0.362% and -4.25% and 1.36% | Potency [18] | outcome [19] | Potency [20]
-9.38% and -5.02% and 4.99%: max response [15]

CC(C)[C@@]1(NC(=O)[C@@H]2C[C@@H]3c4cccc5[nH]cc(c45)C[C@H]3N(C)C2)O[C@@]2(O)C3CCCN3C(=O)[C@H](Cc3ccccc3)N2C1=O (some centres undefined)
inactive: Potency [4]
active: Potency [1] 1.41 µM | Potency [2] 0.891 µM | Potency [3] 0.891 µM

C[C@]12CC[C@H](O)CC1=CCC1C2CC[C@]2(C)C(=O)CC[C@@H]12 (some centres undefined)
inactive: Potency [1] | Potency [3] | Potency [4]

CC(C)C[C@H]1C(=O)N2CCCC2[C@]2(O)O[C@](NC(=O)[C@@H]3C=C4c5cccc6[nH]c(Br)c(c56)C[C@H]4N(C)C3)(C(C)C)C(=O)N12 (some centres undefined)
active: Potency [1] 2 µM | Potency [2] 1.26 µM | Potency [3] 1.58 µM

C=CCc1ccc2c(c1)OCO2
inactive: Potency [6] > 92 µM | Potency [7] > 92 µM | activity change, negative = cytotoxicity [8] -6.05% | caspase-3 activation [9] 1.31% | outcome [10] | outcome [11] | Potency [12] | Potency [13] | Potency [14] | max response [16] 33.4% | activation [17] -0.401% | Potency [18] | outcome [19] | Potency [20]
-5.37%: max response [15]

O=C(OC1CCN(CCCl)CC1)C(c1ccccc1)c1ccccc1
inactive: Potency [4]
active: Potency [1] 7.08 µM | Potency [2] 2.24 µM | Potency [3] 11.2 µM

O=C(Nc1ccccc1)N1CC2(CCN(C(=O)Oc3ccccc3)CC2)C1
inactive: activation [5] -6.7%

c1ccc(CN2CC[C@@]3(CCCNC3)C2)cc1
inactive: activation [5] 10.9%

c1cnc(N2CCCC3(CCNCC3)C2)nc1
inactive: activation [5] 6.96%

c1ccc(N=Nc2ccccc2)cc1
active: caspase-3 activation [9] 92% | Potency [14] 31.6 µM
inactive: Potency [6] > 92 µM | Potency [7] > 92 µM | activity change, negative = cytotoxicity [8] -2.38% | outcome [10] | outcome [11] | Potency [12] | Potency [13] | max response [16] -1.15% and 2.93% | activation [17] -0.765% and -3.19% | Potency [18] | outcome [19] | Potency [20]
-17.4% and -6.96%: max response [15]

ClC1=C(Cl)C2(Cl)C3C(Cl)C=CC3C1(Cl)C2(Cl)Cl (centres undefined)
inactive: Potency [7] > 92 µM | caspase-3 activation [9] 5.51% | outcome [10] | outcome [11] | Potency [13] | max response [16] -17.9% | activation [17] 1.89% | outcome [19] | Potency [20]
-16.9%: max response [15]
active: Potency [12] 39.8 µM

CC(C)CN1CC2(CCN(C(=O)Oc3ccccc3)CC2)C1
inactive: activation [5] -12.9%

COc1ccc(NC(=O)N2CCC3(CC2)CCN(C(=O)Oc2ccccc2)CC3)cc1
inactive: activation [5] -18.1%

CCOCN(C(=O)CCl)c1c(C)cccc1CC
inactive: outcome [10] | outcome [11] | activation [17] -2.07% and -2.02% | Potency [18] | Potency [20]
active: Potency [6] 22.8 µM | activity change, negative = cytotoxicity [8] -155% | Potency [12] 50.1 µM | Potency [14] 50.1 µM

C/C=C/c1ccc2c(c1)OCO2
-8.06%: max response [15]
inactive: Potency [6] > 92 µM | Potency [7] > 92 µM | activity change, negative = cytotoxicity [8] -3.37% | caspase-3 activation [9] 2.64% | outcome [10] | outcome [11] | Potency [12] | Potency [13] | Potency [14] | max response [16] -0.653% | activation [17] -1.42% | Potency [18] | outcome [19] | Potency [20]

O=S1OCC2C(CO1)C1(Cl)C(Cl)=C(Cl)C2(Cl)C1(Cl)Cl (centres undefined)
inactive: Potency [6] > 92 µM | Potency [7] > 92 µM | activity change, negative = cytotoxicity [8] -20.5% | caspase-3 activation [9] 10.8% | Potency [13] | Potency [14] | max response [16] -29.4% | activation [17] 1.74% | outcome [19] | Potency [20]
1.46%: max response [15]
active: Potency [18] 21.1 µM

ClC1=C(Cl)C2(Cl)C3C4C=CC(C4)C3C1(Cl)C2(Cl)Cl (centres undefined)
inactive: Potency [6] > 92 µM | Potency [7] > 92 µM | activity change, negative = cytotoxicity [8] -10.7% | caspase-3 activation [9] 6.54% | outcome [10] | outcome [11] | Potency [14] | max response [16] -13.5% | outcome [19]
active: Potency [12] 31.6 µM | Potency [13] 50.1 µM | Potency [18] 23.7 µM
-0.359%: max response [15]
